# ± gives the standard deviation of the averaged measurements. The full data set covers some 6,200 targets. This sample favours those with the largest changes.
# Compound: Nc1ncnc2c1ncn2[C@@H]1O[C@H](COP(=O)(O)OP(=O)(O)NP(=O)(O)O)[C@@H](O)[C@H]1O [adenylyl imidodiphosphate]
# Experiment: NP40-soluble protein abundance relative to vehicle (solubility fold change) (ratio); higher = more soluble protein in presence of AMP-PNP
# Summary of the method: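 Jurkat crude lysate (Dounce-homogenised) was treated with eight concentrations from 0.1 to 10 mM for 10 min at room temperature, then 3 min at 37 °C. It was solubilised with 0.8% NP40 and benzonase (60 min, 4 °C) and ultracentrifuged, and the supernatant was TMT-labelled for LC-MS/MS. Intensities were vsn-normalised, and the value is the fold change against the NP40-processed vehicle per replicate, from three independent experiments.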
# Sequence of UniProt Q9ULF5 (Q9ULF5 whole entry): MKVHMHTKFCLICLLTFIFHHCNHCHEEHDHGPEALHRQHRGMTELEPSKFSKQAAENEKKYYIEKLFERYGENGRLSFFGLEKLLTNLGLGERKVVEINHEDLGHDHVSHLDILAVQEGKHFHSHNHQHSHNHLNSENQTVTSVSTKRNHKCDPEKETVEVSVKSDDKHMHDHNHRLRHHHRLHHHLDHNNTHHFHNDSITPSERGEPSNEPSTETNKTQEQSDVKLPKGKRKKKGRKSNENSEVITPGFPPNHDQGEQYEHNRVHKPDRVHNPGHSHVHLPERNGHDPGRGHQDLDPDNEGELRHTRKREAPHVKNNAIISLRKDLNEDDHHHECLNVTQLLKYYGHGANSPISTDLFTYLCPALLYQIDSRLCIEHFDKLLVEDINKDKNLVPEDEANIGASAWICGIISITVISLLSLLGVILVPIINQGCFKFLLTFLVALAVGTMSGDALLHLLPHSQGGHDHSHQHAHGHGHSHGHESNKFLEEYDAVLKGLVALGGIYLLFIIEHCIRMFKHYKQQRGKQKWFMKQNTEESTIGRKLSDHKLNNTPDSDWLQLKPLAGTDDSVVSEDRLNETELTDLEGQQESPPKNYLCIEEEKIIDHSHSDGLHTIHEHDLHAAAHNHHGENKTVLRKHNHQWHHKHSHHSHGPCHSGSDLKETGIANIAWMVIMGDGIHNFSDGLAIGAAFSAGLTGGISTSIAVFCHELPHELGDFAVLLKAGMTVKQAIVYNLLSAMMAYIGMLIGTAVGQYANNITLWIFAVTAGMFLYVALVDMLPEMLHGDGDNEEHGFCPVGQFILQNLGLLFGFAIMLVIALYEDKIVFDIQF
# Sequence of UniProt Q9UNE7 (Q9UNE7 whole entry): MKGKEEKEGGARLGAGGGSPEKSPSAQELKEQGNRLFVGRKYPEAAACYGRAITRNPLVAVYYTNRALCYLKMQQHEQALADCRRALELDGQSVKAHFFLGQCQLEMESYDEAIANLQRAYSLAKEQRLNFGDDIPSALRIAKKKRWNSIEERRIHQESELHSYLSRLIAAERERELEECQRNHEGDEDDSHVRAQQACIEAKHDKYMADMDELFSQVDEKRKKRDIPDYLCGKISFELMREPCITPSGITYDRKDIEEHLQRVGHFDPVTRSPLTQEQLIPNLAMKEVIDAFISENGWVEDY
# Sequence of UniProt Q9NQC3 (Q9NQC3 whole entry): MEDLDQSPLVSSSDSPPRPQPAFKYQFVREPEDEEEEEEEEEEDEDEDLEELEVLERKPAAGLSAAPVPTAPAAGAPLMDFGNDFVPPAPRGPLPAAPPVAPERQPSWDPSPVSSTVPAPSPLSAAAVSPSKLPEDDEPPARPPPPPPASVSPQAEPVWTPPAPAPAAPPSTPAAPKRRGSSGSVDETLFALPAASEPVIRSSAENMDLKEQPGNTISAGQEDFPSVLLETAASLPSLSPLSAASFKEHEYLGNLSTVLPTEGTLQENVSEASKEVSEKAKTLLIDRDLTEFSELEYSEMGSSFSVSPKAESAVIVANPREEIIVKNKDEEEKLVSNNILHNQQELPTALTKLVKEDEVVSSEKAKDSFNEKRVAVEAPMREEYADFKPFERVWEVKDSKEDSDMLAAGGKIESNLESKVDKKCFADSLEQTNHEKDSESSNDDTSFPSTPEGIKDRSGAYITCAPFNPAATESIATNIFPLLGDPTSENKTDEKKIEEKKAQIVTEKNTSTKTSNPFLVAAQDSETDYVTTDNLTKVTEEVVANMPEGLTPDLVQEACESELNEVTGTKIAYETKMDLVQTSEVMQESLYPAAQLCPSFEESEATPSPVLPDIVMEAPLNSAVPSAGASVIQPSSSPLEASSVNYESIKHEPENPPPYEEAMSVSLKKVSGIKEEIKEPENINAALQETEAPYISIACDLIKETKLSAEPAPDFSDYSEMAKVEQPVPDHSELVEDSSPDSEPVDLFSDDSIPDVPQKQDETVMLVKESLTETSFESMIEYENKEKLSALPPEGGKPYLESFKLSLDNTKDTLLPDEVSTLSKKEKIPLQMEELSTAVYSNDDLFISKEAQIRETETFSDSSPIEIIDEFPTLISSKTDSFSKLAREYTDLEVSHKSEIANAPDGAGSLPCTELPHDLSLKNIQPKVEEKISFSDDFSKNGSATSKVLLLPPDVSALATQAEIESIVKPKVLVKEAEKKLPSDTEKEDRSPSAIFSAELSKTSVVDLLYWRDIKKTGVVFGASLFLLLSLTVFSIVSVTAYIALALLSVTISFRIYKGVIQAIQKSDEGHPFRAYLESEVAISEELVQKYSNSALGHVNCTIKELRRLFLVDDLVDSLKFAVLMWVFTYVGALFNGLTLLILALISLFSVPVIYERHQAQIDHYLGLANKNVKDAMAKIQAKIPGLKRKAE
# Sequence of UniProt Q96FS4 (Q96FS4 whole entry): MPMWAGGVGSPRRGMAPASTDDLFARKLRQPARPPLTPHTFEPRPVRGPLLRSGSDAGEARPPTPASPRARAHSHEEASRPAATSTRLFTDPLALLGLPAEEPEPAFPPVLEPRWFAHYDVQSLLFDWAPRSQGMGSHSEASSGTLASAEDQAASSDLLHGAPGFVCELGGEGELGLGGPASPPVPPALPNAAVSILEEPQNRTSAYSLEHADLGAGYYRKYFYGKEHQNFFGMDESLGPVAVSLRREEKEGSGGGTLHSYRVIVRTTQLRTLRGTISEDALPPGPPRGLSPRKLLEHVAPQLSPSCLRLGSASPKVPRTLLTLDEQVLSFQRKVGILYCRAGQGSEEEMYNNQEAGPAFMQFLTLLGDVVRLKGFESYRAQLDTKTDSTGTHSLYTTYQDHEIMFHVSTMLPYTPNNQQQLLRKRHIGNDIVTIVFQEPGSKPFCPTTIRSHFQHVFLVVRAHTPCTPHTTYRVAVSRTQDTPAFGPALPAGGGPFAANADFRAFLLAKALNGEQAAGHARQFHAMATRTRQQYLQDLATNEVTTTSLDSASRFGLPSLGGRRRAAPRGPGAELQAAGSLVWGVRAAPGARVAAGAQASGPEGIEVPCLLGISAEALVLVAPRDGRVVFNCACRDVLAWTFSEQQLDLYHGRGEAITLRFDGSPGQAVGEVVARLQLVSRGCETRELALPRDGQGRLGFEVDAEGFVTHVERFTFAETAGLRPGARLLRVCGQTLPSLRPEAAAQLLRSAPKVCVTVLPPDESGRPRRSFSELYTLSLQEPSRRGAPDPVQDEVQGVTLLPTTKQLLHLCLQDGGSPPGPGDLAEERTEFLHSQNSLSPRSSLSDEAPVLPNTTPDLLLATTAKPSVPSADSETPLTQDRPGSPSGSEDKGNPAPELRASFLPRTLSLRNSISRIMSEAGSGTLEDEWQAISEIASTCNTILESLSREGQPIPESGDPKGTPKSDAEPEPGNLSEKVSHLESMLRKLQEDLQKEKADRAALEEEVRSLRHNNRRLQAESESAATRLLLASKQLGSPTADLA
# Sequence of UniProt Q9Y5V3 (Q9Y5V3 whole entry): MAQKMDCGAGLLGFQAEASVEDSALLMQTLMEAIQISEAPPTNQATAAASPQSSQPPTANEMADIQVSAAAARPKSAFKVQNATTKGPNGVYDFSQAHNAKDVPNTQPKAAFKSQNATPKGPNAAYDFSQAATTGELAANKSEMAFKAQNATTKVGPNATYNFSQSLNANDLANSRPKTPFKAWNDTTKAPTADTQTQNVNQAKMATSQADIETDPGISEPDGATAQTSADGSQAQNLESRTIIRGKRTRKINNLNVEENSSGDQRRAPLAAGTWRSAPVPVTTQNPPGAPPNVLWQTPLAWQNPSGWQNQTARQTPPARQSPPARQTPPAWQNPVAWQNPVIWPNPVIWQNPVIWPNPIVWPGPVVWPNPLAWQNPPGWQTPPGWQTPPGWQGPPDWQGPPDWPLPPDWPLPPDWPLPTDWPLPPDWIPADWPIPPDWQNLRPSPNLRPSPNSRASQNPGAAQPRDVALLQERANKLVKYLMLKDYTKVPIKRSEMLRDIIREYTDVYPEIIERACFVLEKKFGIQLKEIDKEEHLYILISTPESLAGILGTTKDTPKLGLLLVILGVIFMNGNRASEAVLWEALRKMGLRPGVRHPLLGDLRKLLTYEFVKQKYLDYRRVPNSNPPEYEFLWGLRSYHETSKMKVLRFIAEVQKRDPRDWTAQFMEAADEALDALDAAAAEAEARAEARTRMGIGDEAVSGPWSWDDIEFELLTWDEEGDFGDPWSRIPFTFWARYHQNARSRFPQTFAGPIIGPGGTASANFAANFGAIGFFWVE
# Sequence of UniProt Q9NQ29 (Q9NQ29 whole entry): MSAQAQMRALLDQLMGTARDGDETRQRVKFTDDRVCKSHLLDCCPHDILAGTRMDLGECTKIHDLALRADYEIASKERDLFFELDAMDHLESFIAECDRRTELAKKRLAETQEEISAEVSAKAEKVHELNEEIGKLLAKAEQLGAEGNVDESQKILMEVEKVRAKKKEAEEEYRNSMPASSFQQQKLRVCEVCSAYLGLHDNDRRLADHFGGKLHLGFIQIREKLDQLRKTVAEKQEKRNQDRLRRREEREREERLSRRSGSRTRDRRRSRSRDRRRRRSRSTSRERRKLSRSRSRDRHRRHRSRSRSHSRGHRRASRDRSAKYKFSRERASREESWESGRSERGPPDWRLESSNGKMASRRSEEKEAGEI
# Sequence of UniProt Q9ULX3 (Q9ULX3 whole entry): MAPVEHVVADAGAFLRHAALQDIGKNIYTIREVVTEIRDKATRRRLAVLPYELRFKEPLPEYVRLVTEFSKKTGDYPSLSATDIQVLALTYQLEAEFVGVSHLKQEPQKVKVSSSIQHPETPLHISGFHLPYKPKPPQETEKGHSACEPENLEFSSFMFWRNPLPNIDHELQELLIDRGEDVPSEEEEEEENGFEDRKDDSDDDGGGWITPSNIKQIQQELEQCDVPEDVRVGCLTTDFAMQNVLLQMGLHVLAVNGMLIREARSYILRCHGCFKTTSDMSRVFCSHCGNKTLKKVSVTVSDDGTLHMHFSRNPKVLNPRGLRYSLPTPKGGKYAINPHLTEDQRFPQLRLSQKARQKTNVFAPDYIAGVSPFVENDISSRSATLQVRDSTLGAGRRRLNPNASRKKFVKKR
Target,NP40-soluble protein abundance (concentration: 1mM),NP40-soluble protein abundance (concentration: 2mM),NP40-soluble protein abundance (concentration: 4mM),NP40-soluble protein abundance (concentration: 6mM),NP40-soluble protein abundance (concentration: 8mM),NP40-soluble protein abundance (concentration: 10mM)
UniProt Q96JP5|A0A0A6YYC7|Q96JP5-2,1.01 ± 0.017,1.05 ± 0.03,1.01 ± 0.021,1.04 ± 0.068,0.987 ± 0.057,1.01 ± 0.046
UniProt Q9ULV4|Q9ULV4-2|Q9ULV4-3,1.07 ± 0.04,1.11 ± 0.056,1.12 ± 0.026,1.26 ± 0.015,1.33 ± 0.018,1.39 ± 0.037
SLC39A10 (UniProt Q9ULF5),0.998 ± 0.021,1.07 ± 0.045,1.01 ± 0.026,1 ± 0.029,0.985 ± 0.04,0.994 ± 0.036
UniProt Q9BZL4-4|Q9BZL4,1 ± 0.033,1.04 ± 0.036,1.01 ± 0.047,0.997 ± 0.023,0.978 ± 0.017,0.999 ± 0.015
UniProt Q9Y2S0|Q9Y2S0-2|A0A0R4J2F3,1.03 ± 0.024,1.06 ± 0.053,1.08 ± 0.062,1.02 ± 0.018,1.03 ± 0.041,1.07 ± 0.036
UniProt Q96T23|Q96T23-2,1.07 ± 0.026,1.21 ± 0.11,1.32 ± 0.061,1.53 ± 0.18,1.67 ± 0.21,1.93 ± 0.25
UniProt Q9NXK8|Q9NXK8-2,1.018 ± 0.0035,1 ± 0.031,0.9901 ± 0.0047,0.9994 ± 0.008,1.005 ± 0.0022,0.998 ± 0.024
UniProt Q9NQ29|Q9NQ29-3|Q9NQ29-2,1.02 ± 0.04,1.13 ± 0.12,1.11 ± 0.055,1.15 ± 0.027,1.15 ± 0.091,1.35 ± 0.098
STUB1 (UniProt Q9UNE7),0.989 ± 0.017,1.02 ± 0.014,0.977 ± 0.018,0.9527 ± 0.0059,0.938 ± 0.018,0.927 ± 0.019
HECA (UniProt Q9UBI9),0.969 ± 0.029,1 ± 0.017,1.02 ± 0.049,1.034 ± 0.0078,1.06 ± 0.046,1.04 ± 0.024
SIPA1 (UniProt Q96FS4),1.01 ± 0.037,1.013 ± 0.003,1.03 ± 0.025,1.05 ± 0.029,1.03 ± 0.036,1.04 ± 0.02
UniProt Q9Y5V3|Q9Y5V3-2,1 ± 0.08,1 ± 0.059,0.937 ± 0.08,0.869 ± 0.077,0.81 ± 0.027,0.858 ± 0.048
RTN4 (UniProt Q9NQC3),1.05 ± 0.014,1.07 ± 0.057,1.04 ± 0.028,1.02 ± 0.014,1.01 ± 0.032,1.03 ± 0.065
UniProt Q9Y2A7|Q9Y2A7-2,0.972 ± 0.026,0.974 ± 0.034,0.9706 ± 0.0091,1 ± 0.019,0.976 ± 0.02,0.985 ± 0.026
UniProt Q9H2H8|B8ZZ77|Q9H2H8-2,1.04 ± 0.038,1.04 ± 0.032,1.04 ± 0.017,0.998 ± 0.031,1.02 ± 0.018,1.03 ± 0.038
BCS1L (UniProt Q9Y276),0.966 ± 0.021,0.874 ± 0.11,0.996 ± 0.024,0.955 ± 0.035,0.982 ± 0.024,0.937 ± 0.035
PNKP (UniProt Q96T60),1.02 ± 0.041,1.02 ± 0.054,1.1 ± 0.071,1.18 ± 0.021,1.23 ± 0.047,1.22 ± 0.079
THOC3 (UniProt Q96J01),1.07 ± 0.069,1.1 ± 0.075,1.17 ± 0.15,1.24 ± 0.16,1.3 ± 0.23,1.34 ± 0.27
ZNF48 (UniProt Q96MX3),1.015 ± 0.0097,1.062 ± 0.0052,1.05 ± 0.033,1.06 ± 0.028,1.06 ± 0.017,1.12 ± 0.059
CBX8 (UniProt Q9HC52),1.08 ± 0.015,1.1 ± 0.04,1.13 ± 0.018,1.23 ± 0.028,1.33 ± 0.062,1.39 ± 0.044
UniProt Q9NZQ3|Q9NZQ3-3,1.04 ± 0.066,0.9853 ± 0.0064,1.03 ± 0.045,0.984 ± 0.029,1.02 ± 0.047,0.99 ± 0.014
ASF1A (UniProt Q9Y294),0.958 ± 0.077,0.863 ± 0.091,0.904 ± 0.068,0.921 ± 0.037,0.946 ± 0.032,0.844 ± 0.11
CCDC124 (UniProt Q96CT7),1.13 ± 0.037,1.29 ± 0.15,1.35 ± 0.058,1.58 ± 0.12,1.86 ± 0.17,2.16 ± 0.25
CCDC115 (UniProt Q96NT0),0.994 ± 0.046,1.01 ± 0.043,1.01 ± 0.035,1 ± 0.04,0.968 ± 0.06,0.992 ± 0.041
NOB1 (UniProt Q9ULX3),0.972 ± 0.013,0.956 ± 0.027,0.984 ± 0.042,0.966 ± 0.023,1 ± 0.043,1 ± 0.047
SUPT16H (UniProt Q9Y5B9),1.03 ± 0.016,1.01 ± 0.023,1.1 ± 0.049,1.24 ± 0.053,1.33 ± 0.055,1.46 ± 0.12
UniProt Q9H0A0|Q9H0A0-2|A0A087WV29,1.47 ± 0.19,1.5 ± 0.19,1.62 ± 0.21,1.66 ± 0.17,1.79 ± 0.25,1.8 ± 0.17
UniProt Q9UPT9|Q9UPT9-2,0.953 ± 0.022,0.953 ± 0.035,0.96 ± 0.025,0.922 ± 0.027,0.936 ± 0.021,0.922 ± 0.02

# From the supplement of paper PMC6411743
